Measured values: ChEMBL document CHEMBL4513216, “Probing the Open Global Health Chemical Diversity Library for Multistage-Active Starting Points for Next-Generation Antimalarials” (ACS Infect Dis, 2020)
In all, about 69,000 compounds went through this assay and about 8,600 (12%) showed an effect of 50% or more. The sample as a whole holds a higher share of strong results than the screen did.

The molecules below were run on Plasmodium berghei (assay: Screen against P. berghei liver stage (PbLuc), transformed with Luciferase, at 10uM). Conditions: tested at 10 uM.
Assay type: functional, HepG2
For `CC(C)n1cnnc1CNC(=O)c1cnc2ccccc2n1`, the INHIBITION was -4.73%.
Work on `COc1c(C2CCCN2C(=O)c2ccc(C(N)=O)s2)c(C)nn1C` (configuration not stated) yielded an INHIBITION of 2.93%.
Work on `CS(=O)(=O)N[C@H]1CCO[C@]2(CCN(CC3CCOCC3)C2)C1` yielded an INHIBITION of -44.4%.
`O=C(c1ccon1)N1CCCC(n2cncn2)C1` (configuration not stated) gave an INHIBITION of 9.82%.
With `CC(C)(C)CN1CCOC[C@H]1c1nc(-c2cccc(F)c2)c[nH]1` the INHIBITION was 64.8%.
`COc1ncccc1CNCc1c(C(C)C)nn(C)c1Cl` showed an INHIBITION of 21.7%.
In the case of `Cc1csc(Nc2cc(C3CN(C(C)C)C3)nc(C)n2)n1`, the INHIBITION is reported as 37.8%.
`Cc1nc2c(c(NC3CC3)n1)CCN(C(=O)C1(C#N)CC1)CC2` showed an INHIBITION of 68.4%.
Molecule `O=C1N(Cc2ccc(F)c(F)c2)CCCC12CCN(C1CCCC1)C2` (configuration not stated) has an INHIBITION of 37.4%.
Molecule `CN(C)c1cc(CNC(=O)Nc2ccc(C#N)cc2)ccn1` has an INHIBITION of 22.1%.
`c1ccc(CN2CCC3(CC2)CCN(Cc2cccs2)C3)nc1` was tested, and the INHIBITION was -4.27%.
`CCCN(Cc1ccccn1)Cc1ccccc1OC` showed an INHIBITION of 45.2%.
Molecule `CCn1c(-c2ccccc2)nn(CC(=O)NCCc2c[nH]cn2)c1=O` has an INHIBITION of 31.4%.
`COCC(=O)N1CCC(c2cccc(Cc3ccc(F)cc3)n2)CC1` was tested, and the INHIBITION was 54%.
`CCc1nccn1-c1cccc(C2CCN(C(=O)COC)CC2)n1` showed an INHIBITION of 20.8%.
Molecule `Cc1nc(CO[C@@H]2CN(Cc3cnn(C)c3)[C@@H]3COC[C@@H]32)cs1` has an INHIBITION of 50.1%.
`Cc1nc(C)c(CCNc2ccc(S(N)(=O)=O)cc2C#N)s1` gave an INHIBITION of 49.9%.
With `CCN(CC)S(=O)(=O)NC1CCN(c2ccc(OC)cc2)CC1` the INHIBITION was 12.8%.
`CCc1ccc(C(=O)N2CCC(c3nncn3CC)CC2)o1` showed an INHIBITION of 28.1%.
Work on `Cc1cccnc1[C@]1(O)CC[C@H]2CN(Cc3cccc(Cl)c3Cl)C[C@H]21` yielded an INHIBITION of 15.9%.
`Cc1ccc(CCC(=O)N2CCCC(c3cc(C(N)=O)[nH]n3)C2)cc1` (configuration not stated) was tested, and the INHIBITION was 48.1%.
Molecule `COc1ccc(CNC(=O)Nc2cccnc2OC)cc1O` has an INHIBITION of 9.54%.
Molecule `CC1CCCN(C(=O)NCCCn2cncn2)C1` (configuration not stated) has an INHIBITION of 9.45%.
`O=C(NCc1cc2n(n1)CCCN(Cc1ccc(CO)o1)C2)C1CCC1` gave an INHIBITION of 11.8%.
With `CNC(=O)C1Cn2ccnc2C2(CCN(Cc3cccc(C)n3)CC2)O1` (configuration not stated) the INHIBITION was 29.6%.
Work on `CCN1C(=O)CCC12CCCN(Cc1nccs1)C2` (configuration not stated) yielded an INHIBITION of 46.2%.
With `CNC(=O)NC(=O)CSc1ccc2c(c1)CCC2` the INHIBITION was 54.3%.
`CN(Cc1cccnc1N)Cc1cccc2ncccc12` gave an INHIBITION of 83%.
`Cn1cccc1C(=O)N1CCCC2(CCN(CCN3CCCC3)C2=O)C1` (configuration not stated) showed an INHIBITION of -14.9%.
`Cc1cccc(CN2C(=O)C[C@H]3[C@@H]2CCN3CC2CC2)n1` was tested, and the INHIBITION was -14.3%.
In the case of `CCc1nc(C2CCCN2Cc2cc(=O)n(C)c(=O)n2C)no1` (configuration not stated), the INHIBITION is reported as -27.9%.
`CCS(=O)(=O)CC(=O)NC(c1ccc(F)cc1)C1CCCC1` (configuration not stated) showed an INHIBITION of 42.6%.
